Records with an inconclusive call do not appear. Calls of active or inactive are those of the source. Unless noted, calls come from the whole dose curve.
Key:
[1] = Nuclear factor erythroid 2-related factor 2/antioxidant responsive element (Nrf2/ARE) small molecule agonists: qHTS cell viability counter screen in human keratinocytes (AID 1919968; active = well fitted curve in the direction sought with a large enough effect in the repeat runs; an effect the other way counts as inactive or inconclusive; note: nearly all actives have a fitted effect of over 55% in size; note: potency is the fitted concentration of half-maximal effect)
Summary of the method: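 KeratinoSens HaCaT cells, 1,500/well, preincubated 5 h, then exposed to compounds in DMSO for 23 h at 37 C/5% CO2. Viability read as CellTiter-Fluor fluorescence after 1 h, in the same wells as the ARE-luciferase read.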

[2] = Nuclear factor erythroid 2-related factor 2/antioxidant responsive element (Nrf2/ARE) small molecule agonists: luciferase reporter gene qHTS assay in human keratinocytes (AID 1919969); note: nearly all actives have a fitted effect of over 35% in size; note: potency is the fitted concentration of half-maximal effect
[3] = biological target: Gonadotropin-releasing hormone receptor (Homo sapiens) (UniProt P30968); experiment: Human gonadotropin-releasing hormone receptor (GnRHR) small molecule agonists, calcium flux assay in GnRHR-HEK293 cells (AID 1920063); note: nearly all actives have a fitted effect of over 35% in size
Summary of the method: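 HEK293 cells stably expressing human GnRHR were dye-loaded for 1 h at 37 C. Compound was added in agonist mode and fluorescence (Ex/Em 480/540) recorded kinetically for 3 min. Fifteen concentrations, triplicates.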

[4] = biological target: KiSS-1 receptor (Homo sapiens) (UniProt Q969F8); experiment: Human kisspeptin (KISS1R) small molecule agonists, calcium flux assay in KISS1R-HEK293 cells (AID 1920064; active = well fitted curve in the direction sought with a large enough effect in the repeat runs; an effect the other way counts as inactive or inconclusive)
Summary of the method: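 HEK293 cells stably expressing human KISS1R were loaded with calcium dye for 1 h at 37 C, then given compound; fluorescence (Ex/Em 480/540) was read kinetically for 3 min. Fifteen concentrations, triplicate.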

[5] = G protein-coupled receptor (GPCR) small molecule agonists, calcium flux assay: HEK293 wild type cell line counter screen (AID 1920065)
Summary of the method: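 Wild-type HEK293 cells plated 18 h, loaded with calcium dye 1 h at 37 C, then compounds added in agonist mode (ATP as positive control). Kinetic fluorescence Ex/Em 480/540 recorded 3 min at 1 sec intervals; 15 concentrations, triplicate.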

[6] = p53 small molecule agonists, cell-based qHTS assay with rat liver microsomes (AID 1963578)
Summary of the method: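 Agonist mode in p53RE-bla reporter cells, with compounds co-incubated 16 h at 37 C alongside 0.5 mg/mL rat liver microsomes and 0.5 mg/mL NADPH (final), followed by a 2 h LiveBLAzer detection step.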

[7] = p53 small molecule agonists, cell-based qHTS assay with rat liver microsomes: qHTS cell viability counter screen (AID 1963580); note: nearly all actives have a fitted effect of over 45% in size
Summary of the method: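 p53RE-bla HCT-116 cells were exposed 16 h at 37 C to compounds with rat liver microsomes (0.5 mg/mL) and NADPH (0.5 mg/mL). Viability was measured in the same wells as ATP content by CellTiter-Glo luminescence.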

[8] = p53 small molecule agonists, cell-based qHTS assay: qHTS cell viability counter screen (AID 1963581); note: nearly all actives have a fitted effect of over 45% in size
Summary of the method: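 p53RE-bla HCT-116 cells, compounds added 5 h after plating and incubated 16 h at 37 C. Cytotoxicity measured in the same wells as intracellular ATP by CellTiter-Glo luminescence after 30 min at room temperature.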

[9] = p53 small molecule agonists, cell-based qHTS assay (AID 1963582; active = well fitted activation curve with a large enough effect in the signal ratio in the repeat runs, not every such curve was filed as active; the % refers to the signal ratio)
Summary of the method: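 p53RE-bla reporter cells, compounds added in DMSO after 5 h plating, incubated 16 h at 37 C. Beta-lactamase read via 2 h room-temperature LiveBLAzer B/G FRET substrate, fluorescence intensity.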

[10] = biological target: 5-hydroxytryptamine receptor 2A (Homo sapiens) (UniProt P28223); experiment: 5-hydroxytryptamine receptor 2A (HTR2A) small molecule antagonists, cell-based qHTS assay (AID 1963586); note: nearly all actives have a fitted effect of over 45% in size
Summary of the method: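 Antagonist-mode intracellular calcium assay: DOI (4 nM) added after 5 min compound pre-incubation at room temperature to dye-loaded HTR2A-CHO cells. Fluorescence followed for 3 min, sampled every second.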

[11] = biological target: Muscarinic acetylcholine receptor M1 (Homo sapiens) (UniProt P11229); experiment: Cholinergic receptor muscarinic 1 (CHRM1) small molecule antagonists, cell-based qHTS assay (AID 1963588); note: nearly all actives have a fitted effect of over 40% in size
Summary of the method: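 CHRM1-CHO calcium-flux assay, antagonist mode. Cells were seeded 18 h, dye-loaded 1 h at 37 C and given compound for 5 min at RT, then acetylcholine was added at 50nM. FDSS fluorescence was read 3 min; 15 concentrations, three runs.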

[12] = biological target: Muscarinic acetylcholine receptor M1 (Homo sapiens) (UniProt P11229); experiment: Cholinergic receptor muscarinic 1 (CHRM1) small molecule agonists, cell-based qHTS assay (AID 1963589); note: nearly all actives have a fitted effect of over 35% in size
Summary of the method: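 CHO cells stably expressing human CHRM1 were loaded with calcium dye for 1 h at 37 C, then compound was added in agonist mode. Intracellular calcium fluorescence was followed kinetically at 1 s intervals. Fifteen concentrations were tested in three independent runs.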

[13] = cAMP Responsive Elements (CRE) small molecule agonists, cell-based qHTS assay (AID 1963590)
Summary of the method: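 CRE-bla HEK 293T cells, 2,000/well in DMEM with 10% dialyzed FBS and 25 mM HEPES, pre-incubated 18 h at 37 C, then exposed to compound 3 h at 37 C. Beta-lactamase reporter read with LiveBLAzer B/G FRET substrate after 2 h at room temperature.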

[14] = biological target: Beta-2 adrenergic receptor (Homo sapiens) (UniProt P07550); experiment: Adrenergic beta2 receptor (ADRB2) small molecule antagonists, cell-based qHTS assay (AID 1963592); note: series mostly up to about 92 µM; nearly all actives have a fitted effect of over 50% in size
Summary of the method: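 Cells (CHO, stable ADRB2 overexpression) incubated 18-20hr at 37C; compounds added from DMSO; agonist mix (1nM isoproterenol, 100uM IBMX, 25uM Ro-20-1724) added; 0.5hr RT; d2-cAMP and anti-cAMP-cryptate added; 1hr RT; 665/615 nm read.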

[15] = biological target: D(2) dopamine receptor (Homo sapiens) (UniProt P14416); experiment: Dopamine D2 receptor (DRD2) small molecule agonists, cell-based qHTS assay (AID 1963594); note: nearly all actives have a fitted effect of over 35% in size
Summary of the method: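 HEK293 cells stably expressing human DRD2, pre-treated with PDE inhibitor Ro20-1724 (0.1 mM final) and compound 10 min at room temperature, then stimulated with NKH477 (200nM […]) for 30 min. cAMP read by HTRF (665/620 nm).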

[16] = biological target: D(2) dopamine receptor (Homo sapiens) (UniProt P14416); experiment: Dopamine D2 receptor (DRD2) small molecule antagonists, cell-based qHTS assay (AID 1963595; active = well fitted inhibition curve with a large enough effect in the signal ratio in the repeat runs, with a control signal flat; the % refers to the signal ratio; note: potency is the fitted concentration of half-maximal effect)
Summary of the method: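 Antagonism was scored as restored cAMP in HEK293-DRD2 cells. These cells were stimulated with 200 nM NKH477 and 12 nM quinpirole for 30 min at room temperature, in the presence of 0.1 mM Ro20-1724.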

[17] = p53 small molecule agonists, cell-based qHTS assay with human liver microsomes: qHTS cell viability counter screen (AID 1963579); note: nearly all actives have a fitted effect of over 45% in size
Summary of the method: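 Metabolically activated exposure: compounds, human liver microsomes and NADPH (0.5 mg/mL final apiece) were added to p53RE-bla cells seeded 5 h earlier, left 16 h at 37 C, and then assessed for viability by CellTiter-Glo luminescence.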

[18] = biological target: 5-hydroxytryptamine receptor 2A (Homo sapiens) (UniProt P28223); experiment: 5-hydroxytryptamine receptor 2A (HTR2A) small molecule agonists, cell-based qHTS assay (AID 1963587); note: nearly all actives have a fitted effect of over 30% in size
Summary of the method: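 CHO cells stably expressing human HTR2A, plated 18 h, loaded with calcium dye 1 h at 37 C. Agonist mode: compounds added and intracellular calcium fluorescence recorded kinetically for 2 min at 1 sec intervals.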

[19] = cAMP Responsive Elements (CRE) small molecule antagonists, cell-based qHTS assay (AID 1963591; active = well fitted inhibition curve with a large enough effect in the signal ratio in the repeat runs, not every such curve was filed as active; the % refers to the signal ratio)
Summary of the method: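 CRE-bla HEK293T cells plated 18 h, then given compound plus NKH477 at 0.25 uM final for 3 h at 37C. Beta-lactamase reporter read with LiveBLAzer B/G FRET substrate after 2 h at room temperature.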

Measured: Potency

Beta-2 adrenergic receptor (Homo sapiens), sequence (P07550 whole entry, looked up): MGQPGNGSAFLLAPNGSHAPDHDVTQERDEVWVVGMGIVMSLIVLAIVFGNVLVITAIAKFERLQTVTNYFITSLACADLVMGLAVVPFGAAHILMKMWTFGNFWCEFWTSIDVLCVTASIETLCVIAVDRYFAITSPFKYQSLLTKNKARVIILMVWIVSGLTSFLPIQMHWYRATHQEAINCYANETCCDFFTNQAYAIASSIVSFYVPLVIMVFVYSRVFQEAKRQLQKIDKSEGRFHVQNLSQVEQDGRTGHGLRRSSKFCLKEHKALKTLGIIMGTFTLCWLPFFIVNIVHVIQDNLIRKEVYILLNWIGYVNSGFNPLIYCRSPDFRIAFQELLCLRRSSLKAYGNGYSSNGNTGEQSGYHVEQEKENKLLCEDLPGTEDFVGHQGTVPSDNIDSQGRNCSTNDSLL
Gonadotropin-releasing hormone receptor (Homo sapiens), sequence (P30968 whole entry, looked up): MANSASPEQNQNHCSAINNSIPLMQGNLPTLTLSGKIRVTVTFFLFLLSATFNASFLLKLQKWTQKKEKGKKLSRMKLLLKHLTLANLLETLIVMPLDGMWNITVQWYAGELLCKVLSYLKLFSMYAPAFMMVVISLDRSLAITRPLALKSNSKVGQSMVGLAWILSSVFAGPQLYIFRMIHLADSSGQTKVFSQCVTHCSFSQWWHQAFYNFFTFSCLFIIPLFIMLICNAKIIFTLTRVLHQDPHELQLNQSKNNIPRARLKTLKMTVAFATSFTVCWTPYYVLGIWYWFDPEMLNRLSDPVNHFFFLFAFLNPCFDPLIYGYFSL
KiSS-1 receptor (Homo sapiens), sequence (Q969F8 whole entry, looked up): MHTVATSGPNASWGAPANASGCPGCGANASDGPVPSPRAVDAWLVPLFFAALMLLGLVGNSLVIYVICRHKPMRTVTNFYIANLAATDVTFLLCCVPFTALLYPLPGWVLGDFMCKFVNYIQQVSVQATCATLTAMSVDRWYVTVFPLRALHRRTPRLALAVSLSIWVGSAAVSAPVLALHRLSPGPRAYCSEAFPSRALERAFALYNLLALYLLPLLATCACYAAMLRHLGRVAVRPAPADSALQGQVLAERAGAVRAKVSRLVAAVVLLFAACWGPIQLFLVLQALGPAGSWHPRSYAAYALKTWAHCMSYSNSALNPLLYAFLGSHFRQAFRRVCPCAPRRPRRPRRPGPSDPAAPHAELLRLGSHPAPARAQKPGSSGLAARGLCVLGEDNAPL
Muscarinic acetylcholine receptor M1 (Homo sapiens), sequence (P11229 whole entry, looked up): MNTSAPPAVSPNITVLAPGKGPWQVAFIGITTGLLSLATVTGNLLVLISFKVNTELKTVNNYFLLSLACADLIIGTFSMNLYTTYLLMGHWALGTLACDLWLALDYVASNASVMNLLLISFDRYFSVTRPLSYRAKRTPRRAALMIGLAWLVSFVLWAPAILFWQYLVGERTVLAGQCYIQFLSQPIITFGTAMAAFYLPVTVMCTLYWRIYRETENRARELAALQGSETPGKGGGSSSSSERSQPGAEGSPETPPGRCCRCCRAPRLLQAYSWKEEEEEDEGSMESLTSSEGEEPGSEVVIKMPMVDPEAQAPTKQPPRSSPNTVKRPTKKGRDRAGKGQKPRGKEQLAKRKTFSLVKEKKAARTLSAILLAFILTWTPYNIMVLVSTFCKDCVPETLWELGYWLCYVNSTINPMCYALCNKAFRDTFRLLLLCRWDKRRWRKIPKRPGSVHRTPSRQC
D(2) dopamine receptor (Homo sapiens), sequence (P14416 whole entry, looked up): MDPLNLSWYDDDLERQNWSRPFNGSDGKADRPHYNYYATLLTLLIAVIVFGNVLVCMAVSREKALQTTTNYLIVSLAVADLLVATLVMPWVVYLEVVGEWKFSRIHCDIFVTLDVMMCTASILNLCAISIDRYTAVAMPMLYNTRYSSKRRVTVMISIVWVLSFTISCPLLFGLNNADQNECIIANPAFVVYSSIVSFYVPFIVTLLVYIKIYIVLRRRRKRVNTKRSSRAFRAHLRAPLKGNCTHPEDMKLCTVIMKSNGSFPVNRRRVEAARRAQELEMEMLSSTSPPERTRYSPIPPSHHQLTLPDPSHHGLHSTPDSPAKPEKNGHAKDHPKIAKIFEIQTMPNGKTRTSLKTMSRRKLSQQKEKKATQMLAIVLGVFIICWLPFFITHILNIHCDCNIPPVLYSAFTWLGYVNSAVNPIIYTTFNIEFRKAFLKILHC
5-hydroxytryptamine receptor 2A (Homo sapiens), sequence (P28223 whole entry, looked up): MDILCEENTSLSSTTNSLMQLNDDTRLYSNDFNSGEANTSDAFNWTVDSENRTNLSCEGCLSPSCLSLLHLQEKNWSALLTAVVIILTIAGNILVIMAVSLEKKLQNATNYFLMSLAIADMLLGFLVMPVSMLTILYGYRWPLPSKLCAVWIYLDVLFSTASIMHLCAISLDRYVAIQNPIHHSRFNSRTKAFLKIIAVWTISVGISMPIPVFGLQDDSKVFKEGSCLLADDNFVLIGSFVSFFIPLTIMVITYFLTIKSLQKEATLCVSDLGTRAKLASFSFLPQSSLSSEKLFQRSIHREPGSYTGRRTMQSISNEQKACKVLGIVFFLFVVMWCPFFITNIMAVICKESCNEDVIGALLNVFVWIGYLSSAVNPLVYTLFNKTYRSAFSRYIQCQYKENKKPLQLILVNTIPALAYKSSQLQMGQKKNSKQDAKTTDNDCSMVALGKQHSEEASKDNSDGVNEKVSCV

C=C1CC[C@H]2O[C@]2(C)CC[C@@H]2[C@@H]1CC2(C)C
not listed: [17] | [18] | [19]
inactive: all other assays above

CC(=O)Oc1ccc(C2(c3ccc(OC(C)=O)cc3)C(=O)Nc3ccccc32)cc1
active: [2] 0.266 µM
not listed: [8] | [9] | [17] | [18] | [19]
inactive: all other assays above

OCC(CO)n1cnc(-c2ccc(F)cc2)c1-c1ccnc(Oc2ccccc2)n1
not listed: [8] | [10] | [13] | [19]
inactive: all other assays above

CC/C=C\CCOC(=O)c1ccccc1O
not listed: [7] | [14] | [17]
inactive: all other assays above

CC1(C)S[C@@H]2[C@H](NC(=O)Cc3ccccc3)C(=O)N2[C@H]1C(=O)O (tested in a mixture with another compound)
not listed: [7] | [10] | [11] | [12] | [18]
inactive: all other assays above

CC(C)CCCC(C)NCCC(C)C (stereo not drawn)
not listed: [7] | [12] | [18]
inactive: all other assays above

CC(C)CCCCCCOC(=O)c1ccc(C(=O)OCCCCCCC(C)C)c(C(=O)OCCCCCCC(C)C)c1
not listed: [12] | [16] | [17]
inactive: all other assays above

CN1CCC(=C2c3ccccc3C=Cc3ccccc32)CC1
active: [16] 13.3 µM
not listed: [8] | [10] | [11] | [12] | [14] | [18]
inactive: all other assays above

C=C1CC[C@H](O)C/C1=C\C=C1/CCC[C@]2(C)[C@@H]([C@H](C)CCCC(C)C)CC[C@@H]12
active: [2] 21.5 µM
not listed: [8] | [9] | [10] | [11] | [12] | [13] | [18]
inactive: all other assays above

O=C(c1ccc(O)cc1)c1ccc(O)cc1
not listed: [8] | [9] | [13] | [18]
inactive: all other assays above

CCCOC(=O)c1ccc(O)cc1
active: [2] 27.3 µM
not listed: [7] | [8] | [9] | [14] | [18]
inactive: all other assays above

Cc1cc(S(=O)(=O)O)c(N)cc1Cl
not listed: [7] | [19]
inactive: all other assays above

CN(C)c1ccc(CCO)cc1
active: [2] 27.1 µM
not listed: [8] | [13]
inactive: all other assays above

C[Si]1(C)O[Si](C)(C)O[Si](C)(C)O1
not listed: [17]
inactive: all other assays above

Clc1ccc2c(c1)CCc1cccnc1C2=C1CCNCC1
active: [1] 29.8 µM
not listed: [10] | [11] | [12] | [17] | [18] | [19]
inactive: all other assays above

CC(=O)Oc1cc(C(C)C)c(OCCN(C)C)cc1C
not listed: [8] | [9] | [17] | [18]
inactive: all other assays above

CCCCC(CC)COC(=O)COc1ccc(Cl)cc1C (stereo not drawn)
not listed: [6] | [8]
inactive: all other assays above

Source: PubChem BioAssay (Tox21)
